Only some compounds are listed: those with a hit (about 3.4% of all), similar ones and a draw of the others.
PNC assembly inh: High Content Assay for Compounds that inhibit the Assembly of the Perinucleolar Compartment; PC3M PTB-GFP, PNC prevalence imaging, 16 h; active compounds read low; activity change (PNC), negative = inhibition, % at 10 µM; 3.1% of 140,000 active; AID 2417, 2010;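 active means readout at or below -70, meaning at least 70% loss of cells showing the perinucleolar compartment, a nuclear body marking cancer cells; inconclusive means readout between -30 and a set limit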;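 further: plate controls were DMSO wells for no effect and camptothecin positive control wells for full effect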
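Compounds are pinned in duplicate onto adhered PC3M cells stably expressing GFP-tagged PTB and incubated 16 h at 37 C. Cells are then fixed, nuclei stained with Hoechst, and PNC-positive cells counted.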
HTT aggregate: qHTS Multiplex Assay to Identify Dual Action Probes in a Cell Model of Huntington: Aggregate Formation (GFP); PC12 HttQ103-GFP aggregates, Acumen cytometry, 40 h; Potency, µM (series often up to 46.1 µM), without a hit: top-dose activity change, negative = inhibition, usual class: inhibitors; 1.1% of 220,000 active; AID 1688, 2009; further: potency means the concentration at half of the fitted maximal effect; on the % scale 0 is the no-effect control and ±100 the full control effect; nearly all actives have a fitted effect of over 60% in size
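PC12 cells stably carrying ecdysone-inducible HTT exon 1 Q103–GFP were induced with tebufenozide (100 nM final) and treated with library compounds in titration. GFP aggregates in lysates were counted by laser scanning cytometry.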
HTT cytoprotect: qHTS Multiplex Assay to Identify Dual Action Probes in a Cell Model of Huntington: Cytoprotection (ATP). PC12 HTT-Q103 induced, cytoprotection, ATP luminescence, 40 h. Potency, µM (top dose mostly 56.4 µM), without a hit: cytoprotection (ATP increase), most hits filed as activators. 0.14% of 230,000 active; further: potency means the concentration at half of the fitted maximal effect; % of control where 0% means no effect; nearly all actives have a fitted effect of over 45% in size
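Cells were plated at 1500 per well in phenol red-free DMEM with 5% equine and 5% calf serum. Tebufenozide (100 nM final) and compounds were added, then ATPlite reagent, and luminescence was read.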
IMPase cell inh: qHTS Assay for Identifying the Cell-Membrane Permeable IMPase Inhibitors | Inositol monophosphatase 1 (Rattus norvegicus), P97697 | CHO-M1 cells, IP1 accumulation, HTRF TR-FRET ratio | inhibition (IP1 accumulation), % at 46.1 µM | 120,000 tested, under 10 active | AID 901, 2007; active means well fitted curve in the direction sought with a large enough effect in the signal ratio, not every such curve was filed as active; inconclusive means small, poorly fitted or top-dose-only effect, or a change in a side signal; inactive means no such curve, though single readings can be large or run the other way; the % refers to the signal ratio;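 further: cells stimulated with carbachol in lithium chloride buffer; plate controls were DMSO basal wells for no effect and reference inhibitor wells for full effect; higher means more IMPase inhibition seen as more IP1 and lower FRET ratio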
Target sequence (P97697 whole entry, looked up): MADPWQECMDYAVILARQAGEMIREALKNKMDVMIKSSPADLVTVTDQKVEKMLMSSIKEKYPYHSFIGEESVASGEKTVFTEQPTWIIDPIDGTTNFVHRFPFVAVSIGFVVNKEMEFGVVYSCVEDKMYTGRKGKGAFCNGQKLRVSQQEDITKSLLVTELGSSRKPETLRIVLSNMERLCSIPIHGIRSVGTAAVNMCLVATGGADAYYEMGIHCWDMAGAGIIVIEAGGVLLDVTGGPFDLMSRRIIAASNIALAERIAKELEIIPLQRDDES
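Elevated IP1 in lysates lowers TR-FRET signal (665/620 ratio and 620 channel reported). Cells were CHO-M1, given carbachol (50 uM as added) plus 50mM LiCl, pH 7.4, 30 min, 37C; compounds titrated up to 46 uM; AC50 by Hill equation.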
NPSR antagonist: qHTS Assay for Antagonists of the Neuropeptide S Receptor: cAMP Signal Transduction; Potency, µM (series often up to 38.3 µM), inactives show at the top dose activity change, negative = inhibition, actives largely listed as inhibitors; 1% of 220,000 active; AID 1461, 2008; CHO-NPSR cells, cAMP TR-FRET, antagonist mode; Q6W5P4; further: potency means the concentration at half of the fitted maximal effect; on the % scale 0 is the no-effect control and ±100 the full control effect; nearly all actives have a fitted effect of over 50% in size
Target sequence (Q6W5P4 whole entry, looked up): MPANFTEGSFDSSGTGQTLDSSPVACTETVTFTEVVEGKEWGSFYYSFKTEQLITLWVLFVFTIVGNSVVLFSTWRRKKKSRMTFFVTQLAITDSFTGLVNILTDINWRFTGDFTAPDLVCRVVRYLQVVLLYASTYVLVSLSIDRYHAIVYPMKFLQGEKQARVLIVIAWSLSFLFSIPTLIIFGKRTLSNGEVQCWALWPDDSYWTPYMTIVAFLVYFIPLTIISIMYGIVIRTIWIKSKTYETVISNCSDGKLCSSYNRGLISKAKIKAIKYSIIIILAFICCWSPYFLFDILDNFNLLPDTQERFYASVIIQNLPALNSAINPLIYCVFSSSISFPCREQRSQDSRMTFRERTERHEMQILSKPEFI
IMPase Li cell: qHTS Assay for Identifying the Cell-Membrane Permeable IMPase Inhibitors: Potentiation with Lithium | CHO-M1 cells, IP1 TR-FRET (IP-One), carbachol + lithium | Potency, µM (series often up to 59.4 µM), inactives show top-dose activity, negative = IMPase inhibition, usual class: inhibitors | 0.35% of 210,000 active;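 further: IP1 builds up when IMPase is blocked and the TR-FRET signal falls; potency means the concentration at half of the fitted maximal effect; plate controls were basal vehicle for no effect and high inhibitor control for full effect; nearly all actives have a fitted effect of over 50% in size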
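Concentration–response in CHO-M1 cells, lithium-potentiated; 30 min at 37C. IP1 detected by competitive TR-FRET after 10 min lysis at RT. Hill-fitted AC50.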
Starred values were filed as active, the others as inactive; ? = inconclusive; · = not tested or not shown; [ ] = dose if it differs, or a comment. Unless noted, the call rests on the fitted dose curve; in most records, active means well fitted curve in the direction sought with a large enough effect; inconclusive means small, poorly fitted or top-dose-only effect, or another doubt; inactive means no such curve, though single readings can be large; an effect the other way counts as inactive or inconclusive.

SMILES	PNC assembly inh	HTT aggregate	HTT cytoprotect	IMPase cell inh	NPSR antagonist	IMPase Li cell
CCCCCOc1c(OC)ccc2cc(C(=O)NCc3ccc4c(c3)OCO4)c(=O)[nH]c12	·	·	-88.5%	·	·	7.5%
CCn1nc(-c2ccccc2)nc2c(=O)n(C)c(=O)nc1-2	-100.0*	8.91µM*	-41.7%[10 µM]	6.2	3.98µM*	25.1%
COC(=O)c1c(C)ccc2c(O)c3c(cc12)C(=O)c1c2c(cc(O)c1C3=O)[C@@]1(C)O[C@@](C)(O2)[C@@H](O)[C@H](N(C)C)[C@H]1O	·	·	-7.8%[10 µM]	·	·	12.3%
CC(C)c1ccc(N2C(=O)NC(=O)/C(=C/c3cnc(-c4ccccc4)nc3)C2=O)cc1	-25.6	6.0%	4.9%[10 µM]	1.7	-23.5%[46.1 µM]	6.6%
CCOP(=O)(c1ccccc1)c1nc(-c2ccc(F)cc2)oc1N1CCCCC1 (configuration not stated)	-87.4*	-18.7%[9.22 µM]	-20.1%	9.7	?	6.8%[38.3 µM]
CSc1ccc(CNC2CN3CCC2CC3)cc1 (configuration not stated)	-105.8*	2.3%	-13.7%[0.074 µM]	-2.5	0.6%[46.1 µM]	31.3%[38.3 µM]
CC1(C)C[C@H]2C=C(C=O)[C@]3(C=O)C[C@]3(C)[C@H]2C1	?	8.91µM*	·	·	12.6µM*	18.7%
COc1cc2cc(c1Cl)N(C)C(=O)C[C@H](OC(=O)C(C)C)[C@]1(C)O[C@@H]1[C@@H](C)[C@H]1C[C@](O)(NC(=O)O1)[C@@H](OC)/C=C\C=C(\C)C2	·	·	-90.3%[10 µM]	·	·	7.8%
COc1ccc(-c2nc3ccccc3c(=O)n2-c2ccc(OC)cc2)cc1	·	-0.3%[9.22 µM]	2.1%[10 µM]	·	31.9%	15.4%
COC(=O)[C@@H]1c2cc3c(c(O)c2[C@@H](O)C[C@]1(C)O)C(=O)c1c(O)cc2c(c1C3=O)O[C@H]1O[C@@]2(C)[C@@H](O)[C@H](N(C)C)[C@H]1O	·	·	-7.9%[10 µM]	·	·	-4.7%
CCCCCCN=C(C)c1c(O)n(Cc2ccccc2)c(=O)[nH]c1=O	-111.4*	-14.2%	1.3%	-1.7	10.5%[46.1 µM]	21.9%[38.3 µM]
O=C(Nc1ccc(OC(=O)N2CCCC2)cc1)N1CCOCC1	-100.0*	19.8%	-8.3%[10 µM]	5.4	-6.0%[46.1 µM]	-0.5%
C[C@@]12CC[C@H](O[C@@H]3O[C@H](CO)[C@@H](O)[C@H](O)[C@@H]3O)C[C@@H]1CC[C@H]1[C@H]2CC[C@@]2(C)[C@@H](C3=CCOC3=O)CC[C@]12O	·	·	9.4%[10 µM]	·	·	-0.1%
Cc1cc(OCC(=O)O)c2c3c(c(=O)oc2c1)CCCC3	33.9	-2.5%	-1.8%	0.1	-4.2%[46.1 µM]	0.2%[38.3 µM]
Clc1ccc(N2C[C@H]3CC[C@@H](C2)N3)nn1	·	·	20.1%[1.9 µM]	6.0	·	·
CC1CCC/C=C/C2CC(O)CC2C(O)/C=C/C(=O)O1 (configuration not stated)	16.0	1µM*	-80.1%	5.9	?	17.5%[38.3 µM]
CCOP(=O)(OCC)c1nc(-c2cccc3ccccc23)oc1N1CCOCC1	?	-8.0%	-18.6%[10 µM]	?	-1.9%[46.1 µM]	-10.9%
Cc1ccc(OCC(=O)NCCN2CCN(C(=O)COc3ccc(C)cc3)CC2)cc1	-106.5*	-6.6%	9.8%	6.8	17.8%[46.1 µM]	18.9%[38.3 µM]
C[n+]1c(-c2ccccc2)cc(CCCCc2cc(-c3ccccc3)[n+](C)c(-c3ccccc3)c2)cc1-c1ccccc1	·	22.4µM*	17.4%[10 µM]	·	?	20.9%
Cc1ccc(OCC(=O)N2CCN(C)CC2)c(Br)c1	-11.3	-37.0%	7.2%	10.9	5.4%[46.1 µM]	5.1%[38.3 µM]
O=C1NC(=O)N(Cc2ccccc2)C(=O)/C1=C/c1cnc(-c2ccccc2)nc1	·	10.0%	-11.7%	·	10µM*	-4.3%
[Cl-].[Cl-].[Hg+2]	·	3.98µM*	-74.7%	·	·	27.7%
CCCCCCOc1ccc(C(=O)n2cnc(N)n2)cc1	-26.2	·	12.6µM*	2.9	-2.5%[46.1 µM]	34.8%[38.3 µM]
O=C1C=C2C=C[C@H]3C[C@@]2(O1)[C@H]1CCCCN31	·	·	6.31µM*	3.0[20.6 µM]	·	4.8%
N#CC(C#N)=NNc1ccc(S(N)(=O)=O)cc1	·	-13.5%[9.22 µM]	0.1%[10 µM]	·	-24.5%	·
SMILES	PNC assembly inh	HTT aggregate	HTT cytoprotect	IMPase cell inh	NPSR antagonist	IMPase Li cell
NNc1nncn1N	·	·	-0.9%[10 µM]	·	·	-8.7%
Cc1ccccc1[N+](=O)[O-]	·	·	-2.5%	·	·	6.9%
C=C1C(=O)O[C@H]2[C@H]1[C@H](OC(=O)CC(=O)O[C@@H]1C[C@@H](C)[C@@H]3C=CC(=O)[C@@]3(C)[C@H]3OC(=O)C(=C)[C@H]13)C[C@@H](C)[C@H]1C=CC(=O)[C@]12C	·	21.0%[9.22 µM]	4.47µM*	·	-18.4%	·
COc1ccc(C2NCc3ccc4c(c3-n3cccc32)OCO4)cc1O (configuration not stated)	-108.2*	-7.1%	-11.3%[0.074 µM]	3.3	?	6.6%[38.3 µM]
Cc1ccc(N)c(C(=O)c2ccc(Br)cc2)c1	·	7.08µM*	-25.0%	·	-27.5%	9.2%
CCN1C[C@@]2(C)CC[C@H](O)[C@@]34[C@@H]5C[C@H]6[C@H](O)[C@@H]5[C@](O)(C[C@@H]6OC)[C@H](C[C@@H]23)[C@H]14	·	·	7.9%	·	·	·
CC(C)CC(N)C1(c2ccc(Cl)cc2)CCC1 (configuration not stated)	·	·	-38.3%	·	·	3.2%
C[C@H]1CC[C@@H]2[C@@H](C)C(=O)O[C@H]3O[C@@]4(C)CC[C@@H]1[C@]32OO4	·	·	-14.5%	·	·	·
Nc1ccccc1-[n+]1c(-c2ccccc2)cc(-c2ccccc2)cc1-c1ccccc1	·	-18.8%[9.22 µM]	-34.6%[10 µM]	·	26.8%	·
CCN(CC)c1ccc(CN2CC=C(c3ccc(F)cc3)CC2)cc1	-13.8	15.2%[9.22 µM]	5.3%	11.7	10µM*	18.2%[38.3 µM]
C/C(=N\N1CCN(C)CC1)c1c(O)[nH]c(=O)[nH]c1=O	-121.5*	-3.8%	-11.4%[10 µM]	·	21.8%	-10.7%
CC(C)C(=O)CP(=O)(O)O	·	·	2.4%[10 µM]	·	·	-2.4%
C1CNC2NCCNC2N1 (configuration not stated)	-100.0*	-5.6%	2.9%	-3.9	-4.9%[46.1 µM]	-3.6%[38.3 µM]
CCCCCCCSc1cc(OC)c(CCN(C)C)cc1OC	-27.6	10µM*	-116.7%	10.3	?	35.2%[38.3 µM]
CC(=O)N1C[C@@H]2C[C@H](C1)c1cccc(=O)n1C2	·	·	-11.8%	·	·	·
NC[C@@H](Cc1ccccc1)P(=O)(O)O	·	·	-9.0%[10 µM]	·	·	4.4%
C[C@H]1CCC/C=C/C2C[C@H](O)CC2[C@H](O)/C=C/C(=O)O1 (some centres not stated)	-3.6	2.82µM*	·	·	2.6%	-0.8%
O=C(O)C1(c2ccc(Cl)cc2)CCC1	-80.9*	-7.5%	26.8%	-10.4	2.9%[46.1 µM]	29.7%[38.3 µM]

Assay outcomes (PubChem BioAssay)
